Screens (PubChem BioAssay)
IL1B secr inh – inhibitors of inflammasome signaling (IL-1 beta secretion). AID 743279. activity change, % at 57.5 µM. THP-1 LPS/ATP IL-1B secretion, AlphaLISA, 16 h; stronger effect = lower value. 360,000 compounds, 4.7% hits; in the data active = activity change below about -50%; inconclusive = mostly about -30% to -49%
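THP-1 cells pretreated 1 hr with compounds (up to 57.5 uM final), then stimulated with LPS (250 ng/mL final) plus ATP (1.25 mM final); secreted IL-1B measured by AlphaLISA after 16 hr, decreased signal indicating inhibition.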
RORgamma inh – inhibitors of mouse ROR gamma transcriptional activity; Drosophila S2 Gal4-RORgamma UAS-luciferase reporter, 20 h; P51450; 310,000 compounds, 5.4% hits; AID 2551; Potency, µM (highest dose often 53.6 µM), actives largely listed as inhibitors; also: nearly all actives have a fitted effect of over 60% in size
Target sequence (P51450 whole entry, looked up, the tested form may be a part): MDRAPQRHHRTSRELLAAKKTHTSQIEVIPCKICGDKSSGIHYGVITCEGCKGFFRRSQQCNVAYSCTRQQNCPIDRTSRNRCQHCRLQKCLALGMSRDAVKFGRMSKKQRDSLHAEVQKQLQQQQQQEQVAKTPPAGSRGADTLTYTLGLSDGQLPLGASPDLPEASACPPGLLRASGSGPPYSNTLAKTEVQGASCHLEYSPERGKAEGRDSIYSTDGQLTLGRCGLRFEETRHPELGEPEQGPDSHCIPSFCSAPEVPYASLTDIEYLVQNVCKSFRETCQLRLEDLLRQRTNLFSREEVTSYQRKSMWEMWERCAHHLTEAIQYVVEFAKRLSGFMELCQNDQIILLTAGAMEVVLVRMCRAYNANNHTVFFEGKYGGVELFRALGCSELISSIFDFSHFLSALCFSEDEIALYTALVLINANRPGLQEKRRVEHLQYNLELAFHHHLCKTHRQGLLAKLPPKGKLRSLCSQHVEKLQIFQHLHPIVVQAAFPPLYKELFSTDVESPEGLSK
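Luminescence from a UAS-regulated Photinus luciferase reporter in stably transfected Drosophila Schneider cells is measured; decreased signal marks ROR gamma inhibition. Fusion expression is induced by 700 uM copper sulfate for 20 hr.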
DT40 TDP1 CPT – DT40-hTDP1 cell growth loss with CPT. Potency, µM (doses to about 46.2 µM), most hits filed as inhibitors. 420,000 compounds, 12% hits. AID 686979. chicken DT40 Tdp1-/-;hTDP1 cells + 20 nM CPT, ATP luminescence, 48 h; also: nearly all actives have a fitted effect of over 55% in size
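Chicken DT40 Tdp1-/- cells stably complemented with human TDP1 were seeded at 400 cells/well in medium containing 20 nM camptothecin, exposed to pin-transferred compounds, and grown at 37 °C for at least 48 hr. Viability was read as ATP luminescence.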
Gal4-VP16 FLuc – counter-screen for ROR gamma inhibitors: Gal4-VP16 reporter. Drosophila S2 Gal4-VP16 UAS-luciferase, luminescence, 20 h. Potency, µM (doses to about 53.6 µM), most hits filed as inhibitors. 310,000 compounds, 3.5% hits;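 also: Gal4-VP16 expression switched on by copper sulfate through the metallothionein promoter; nearly all actives have a fitted effect of over 50% in size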
TDP1 cell noCPT – qHTS for Inhibitors of human tyrosyl-DNA phosphodiesterase 1 (TDP1): qHTS in cells in absence of CPT. DT40 Tdp1-/- hTDP1 cells, no CPT, ATP luminescence, 48 h. Potency, µM (series often up to 46.2 µM), actives largely listed as inhibitors. 420,000 compounds, 15% hits. AID 686978, 2013; also: nearly all actives have a fitted effect of over 55% in size
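Seeded 400 DT40-hTDP1 cells/well (vehicle DMSO, no 20 nM CPT); pinned compounds; ≥48 hr at 37 °C; CellTiter-Glo luminescence as viability measure.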
ELG1 repair inh – ELG1-dependent DNA repair inhibition; HEK293T ELG1-luciferase reporter, luminescence, 16 h; DNA damage induced by 5-fluorouridine; Potency, µM (titrated, usually from 46.1 µM), usual class: inhibitors; 330,000 compounds, 2.3% hits; also: nearly all actives have a fitted effect of over 55% in size
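Cells (2,000 per well) received 5-fluorouridine plus test compound or DMSO and were incubated 16 hr at 37 °C, 5% CO2. Luciferase activity was read by luminescence 30 min after ONE-Glo addition; signal suppression marked inhibition of damage-induced ELG1 function.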
A number is an active result; - = inactive; ? = inconclusive; . = no result shown; [ ] = dose if it differs, or a comment. In the library only some 21% were active in any assay of this set; here they are far more common. Unless noted, calls follow the shape of the dose curve; as a rule, active = well fitted curve in the direction sought with a large enough effect; inconclusive = small, poorly fitted or top-dose-only effect, or another doubt; inactive = no such curve, though single readings can be large; an effect the other way counts as inactive or inconclusive.

SMILES | IL1B secr inh | RORgamma inh | DT40 TDP1 CPT | Gal4-VP16 FLuc | TDP1 cell noCPT | ELG1 repair inh
c1ccc(-c2nc(-c3ccccc3)c(Nc3ccc4ccccc4c3)o2)cc1 | . | - | . | - | . | .
COc1ccc(CCNC(=O)CCCn2c(=S)[nH]c3cc4c(cc3c2=O)OCO4)cc1OC | - | . | - | . | - | .
COc1cccc(-c2nc3cc(SC)ccc3cc2CN(C(=O)c2sccc2C)C2CC2)c1 | . | . | - | . | - | .
CCOC(=O)C1Nc2ccc(Br)cc2C2C=CCC12 (stereo not drawn) | - | - | ? | - | 20.6µM | -
CCCNC(=O)c1ccc(-n2c(-c3ccccc3)cc3c2CCCCC3)cc1 | . | . | 18µM | . | 21µM | .
COc1ccc(S(=O)(=O)NC(=O)C2(C)CCN2C(=O)c2c(C)noc2C)cc1 (stereo not drawn) | - | . | - | . | - | .
CCNc1nc(NCC)n2c(SC(C(=O)Nc3cc(C)ccc3OC)c3ccccc3)nnc2n1 (stereo not drawn) | -104 | - | ? | - | ? | 23µM
CC(C)(C)NC(=O)NC(=O)COc1ccc(Br)cc1Br | - | -[10 µM] | - | - | - | ?
COC(=O)C1=C(C)Nc2nc3ccccc3n2C1c1ccccc1F (stereo not drawn) | - | ? | ? | - | ? | -
COc1ccc(CC(=O)Nc2c(C(=O)N3CCN(c4ccccc4OC)CC3)oc3ccccc23)cc1OC | - | - | ? | - | 23.1µM | ?
O=C(NCC1CCCO1)c1cc(S(=O)(=O)N2CCCC2)c(Cl)cc1Cl (stereo not drawn) | - | - | - | - | - | -
O=C(CCn1nc(-c2ccc(Cl)cc2)ccc1=O)N1CCN(c2ccc(F)cc2)CC1 | ? | - | ? | - | 20.6µM | -
Cc1cc(C=O)c(C)n1-c1ccc(NC2CCCC2)c([N+](=O)[O-])c1 | -82 | - | ? | - | 18µM | ?
CN(C(=O)c1ccc(NC(=O)Cc2ccc([N+](=O)[O-])cc2)cc1)C1CCCC1 | - | . | 13µM | . | ? | ?
COc1cccc(CNCc2ccc(OC)c3ccccc23)c1OC | -84.1 | - | 20.6µM | - | 16.4µM | ?
CCCC(=O)NC(c1ccc(C(C)C)cc1)c1ccc2cccnc2c1O (stereo not drawn) | - | 2.24µM | 5.17µM | 2.82µM | 2.31µM | -
O=C(c1cc2nc(-c3cccs3)cc(C(F)(F)Cl)n2n1)N1CCCc2ccccc21 | ? | - | ? | -[0.365 µM] | ? | ?
O=S1(=O)CC(N2CCCCC2)CN1Cc1ccc(F)cc1 (stereo not drawn) | - | . | - | . | - | .
Cc1ccc(CNC(=O)Cn2cc(S(=O)(=O)Cc3ccccc3Cl)c3ccccc32)cc1 | . | . | 18µM | . | 15µM | .
Cc1ccc(NC(=O)CSc2nnc3ccc(-c4ccncc4)nn23)cc1 | - | . | - | . | - | 5.8µM
CC(C)[C@H]1COCCS(=O)(=O)N1Cc1ccccc1-c1cccc(Cl)c1 | - | . | ? | . | ? | -
Cc1cccc(N2CCN(C(=O)C3CCCN(C(=O)c4cc5sccc5n4C)C3)CC2)c1C (stereo not drawn) | . | . | 23µM | . | 23µM | .
O=c1cc(Nc2ccc3c(c2)OCO3)[nH]c(=O)n1-c1ccc(Br)cc1 | - | - | ? | - | 23.1µM | -
Oc1ccccc1C=NNC(=S)NN=Cc1ccccc1O | - | . | 5.2µM | . | 4.6µM | .
N#Cc1ccc(CN2CCC3(CCNCC3)CC2)cc1 | . | - | ? | - | 18.4µM | .
SMILES | IL1B secr inh | RORgamma inh | DT40 TDP1 CPT | Gal4-VP16 FLuc | TDP1 cell noCPT | ELG1 repair inh
Cc1ccc(CN2CCN(C3CCNCC3)C(=O)C2=O)cc1 | . | . | - | . | - | .
Cc1cc(CNCCN(C)C)c(C)n1-c1cc(S(=O)(=O)N2CCOCC2)ccc1N1CCCC1 | - | . | ? | . | 16µM | .
CCN(CC)C(=O)C1=C(C)N(CCCOC)C(=O)C(CC(=O)NC2CCCC2)C1 (stereo not drawn) | - | . | - | . | - | .
C[C@@H]1CN([C@H](C)CO)C(=O)CCCn2nncc2CO[C@@H]1CN(C)S(C)(=O)=O | - | . | - | . | - | .
O=C(NC(=S)Nc1ccccc1N1CCN(C(=O)c2ccccc2)CC1)c1cccs1 | - | - | ? | - | ? | ?
CCCn1nnnc1NC(=O)c1cc(Br)ccc1OC | - | 3.16µM | - | 5.62µM | - | -
COc1ccc(Nc2nnc(SCC(=O)NC3CCCC3)s2)cc1 | - | . | - | . | ? | .
COc1ccc(-n2nc(C(=O)O)c3ccccc3c2=O)c(OC)c1 | - | - | - | - | - | -
CC(C)Cn1cc(NC(=O)N2CCN(c3cccc(C(F)(F)F)c3)CC2)c2ccccc2c1=O | . | . | 14.6µM | . | 16.4µM | .
COCCCN1CN=C(NS(=O)(=O)c2ccc(NC(C)=O)cc2)NC1 | . | . | - | . | - | .
CCCC(=O)Nc1ccc2c(c1)nc1n2CCN(CCOC)C1 | - | - | - | - | - | -
CC(C)C[C@@H](CN1CCC[C@@H]1CN1C(=S)NC[C@@H]1Cc1ccccc1)N1C[C@H](Cc2ccc(O)cc2)N(CCc2ccccc2)C1=S | - | . | ? | . | 18µM | .
CCNC(=S)NCc1ccc(OC)c(OC)c1 | - | - | - | - | - | -
CC(OCCN1CCCC1)(c1ccc(F)cc1)c1ccc(F)cc1 | -59 | - | ? | - | ? | -
Cc1cccc(N2CC(C(=O)OCC(=O)c3c(N)n(CC(C)C)c(=O)n(C)c3=O)CC2=O)c1C (stereo not drawn) | - | . | ? | . | ? | -
CCOC(=O)c1c(C)nc2sc3c(c2c1-c1ccc(OC)cc1)NC(c1ccc(OC)cc1)NC3=O (stereo not drawn) | - | - | ? | - | 13µM | ?
CC(CCc1ccc(O)cc1)NC(c1ccccc1)c1ccc(Cl)cc1 (stereo not drawn) | -100.3 | ? | ? | ? | ? | -
CCOC(=O)CNC(=O)c1ccc(C)cc1 | - | - | - | - | - | -
CN(C(=O)COC(=O)CNC(=O)c1sc2ccccc2c1Cl)C1CCS(=O)(=O)C1 (stereo not drawn) | - | . | - | . | - | -
COc1ccc(N2C(=O)/C(=C/c3ccc([N+](=O)[O-])cc3)C=C2c2ccccc2)cc1 | ? | - | 3.7µM | - | 2.9µM | -
O=C(N/N=C/C(Br)=C\c1ccccc1)c1ccc2nc[nH]c2c1 | -89.9 | 14.1µM | 10.3µM | 7.94µM | 14.6µM | ?
COc1cc(NC(=O)C2CCN(S(=O)(=O)c3ccc4c(c3)oc(=O)n4C)CC2)cc(OC)c1 | . | . | ? | . | 21µM | .
N#CCC(=O)N/N=C\c1ccccc1OC/C=C/c1ccccc1 | - | - | 5.8µM | - | 4.11µM | ?
CCCCCCCCCC[n+]1cccc2cc(Br)ccc21 | . | . | 0.63µM | . | 1.3µM | .
CC(=O)c1ccc(N2CCN(C(=O)/C=C/c3ccc4ccccc4n3)CC2)cc1 | - | - | ? | - | 14.6µM | -
CC(C)(CCO)Nc1ncnc2onc(-c3ccc(F)cc3)c12 | - | - | - | - | ? | -
CCCCNC(=O)c1cc(-c2ccc(F)cc2)on1 | - | - | 13µM | - | ? | ?
